# According to ChEMBL document CHEMBL3988442, “University of Dundee, Small-Polar-MMV Screening Library” (2021):
# In all, about 48,000 compounds went through this assay and about 13,000 (27%) showed an effect of 50% or more. This is one part of the list.
# Test system: Wolbachia pipientis
# Experiment: Anti-Wolbachia Cell-Based Screen
# Assay type: functional
# Parameters: scale not given: in the data most compounds retested in dose-response had high values
# Conditions: 5 µM
row,SMILES,Percent Effect [%]
1,CC(C)C(=O)N1CCC12CCCN(C(=O)c1ccccc1)C2 (configuration not stated),-15.79
2,NC(=O)Cn1ccc(NC(=O)C2(c3cccc(F)c3)CCC2)n1,-8.022
3,Cc1cc(CN2C[C@@H](N3CCN(C)CC3)[C@H]3OCCC[C@H]32)oc1C.O=C(O)C(F)(F)F.O=C(O)C(F)(F)F.O=C(O)C(F)(F)F,8.988
4,CSCCC1CC(=O)Nc2cc(O)c(C)cc21 (configuration not stated),3.121
5,CC(NC(=O)Cn1ccc(=O)n(C)c1=O)c1ccccc1F (configuration not stated),122
6,Cc1nccn1[C@@H]1CC[C@@H](NC(=O)Cn2c(C)nc3ccccc32)[C@H]1O,99.52
7,CC(C)(C)c1oc(C(N)=O)cc1CN1CCOC(C(F)(F)F)C1 (configuration not stated),-3.878
8,FC(F)(F)c1cc(C2CCNCC2)nc(-c2ccsc2)n1,147.1
9,Cc1noc(C)c1CNCc1nn(-c2ccccc2)c2c1CCC2,-8.034
10,Cc1ccn(-c2ccc(C(=O)N3CCCC(C(N)=O)C3)cc2)n1 (configuration not stated),-6.024
11,CC(C)c1nc(CCN(C)c2nccc(N3CCCC(O)C3)n2)no1 (configuration not stated),96.48
12,CCOCC(O)CN1CCN(C(=O)C2CC2)CC1 (configuration not stated),3.304
13,Cc1nc(CN2C(=O)C[C@H]3[C@H]2CCN3C2CCOC2)cs1.O=C(O)C(F)(F)F (some centres not stated),104.4
14,CC(C)N1Cc2cccc(NCC(=O)N(C)C)c2C1,-13.34
15,CC(C)n1c(=O)c2ccccc2n(CCN2CCCCC2)c1=O,58.61
16,CN(C)S(=O)(=O)N1CCC(OCCCc2ccccc2)C1 (configuration not stated),-12.64
17,O=C1CCCN1CCCC(=O)N1CCCC(Cc2cccnc2)C1 (configuration not stated),77.87
18,O=C(O)C(F)(F)F.O=S(=O)(c1ccccc1)N1C[C@@H]2COC[C@]2(CN2CCOCC2)C1,14.04
19,CCN(C)c1ccc(CNC(=O)c2ccc(NC(N)=O)cc2)cc1F,-59.71
20,CN(C)C(=O)N1CC2(CCNCC2)c2cc(F)ccc21.O=C(O)C(F)(F)F,2.852
21,CC(C)CN1CCC(NC(=O)N(C)Cc2csc3ccccc23)CC1,14.6
22,COCc1nn(C)c2c1CCN(Cc1cnn(C)c1)C2.O=C(O)C(F)(F)F,-18.26
23,CC(=O)N1CCC2(C1)c1ccccc1S(=O)(=O)N2C (configuration not stated),115.8
24,CC1CCCCN1C(=O)c1coc(COc2cccc3cnccc23)n1 (configuration not stated),-5.431
25,Cc1cccnc1CN1CCC(c2nnc(Cn3cccn3)n2C)CC1,7.8

row,SMILES,Percent Effect [%]
1,Cc1noc(C)c1CN1CCOC2(CCCN(c3ccccn3)C2)C1 (configuration not stated),-3.1
2,CC(=O)c1cccc(C(=O)N2C[C@@H](CN3CCCCCC3)[C@@H](CO)C2)c1,-7.849
3,COc1ncccc1NC(=O)N(Cc1ccc(C(N)=O)cc1)C1CC1,99.11
4,CCc1ccc2c(C3CN(CC4CCC4)C3)ncn2c1.O=C(O)C(F)(F)F,1.201
5,O=C(Nc1ccc(CN2CCOCC2)cc1)c1nccn2ccnc12,-3.19
6,O=C1CC(c2ccc(C(=O)O)cc2)c2ncn(-c3ccccc3F)c2N1 (configuration not stated),10.34
7,Cn1cnc(S(=O)(=O)NCCCN2CCCC2=O)c1Cl,106
8,O=C(Nc1ccc(F)cc1F)NC1(CO)CCOCC1,-12.95
9,CC1(C)CN(C(=O)CC2CCC2)C[C@]1(C)O,6.618
10,CCc1nc(C)c([C@H]2CN(C)C[C@@H]2C(=O)Nc2ccc3[nH]ncc3c2)[nH]1,2.29
11,Cc1ccccc1OCC1CCCN(C(=O)Cc2c[nH]c(=O)[nH]c2=O)C1 (configuration not stated),-4.345
12,CCn1cc(CN2CCCN(C(=O)c3cccn3C)CC2)cn1,145.7
13,CCc1nc(CN(C)c2nccc(N3CCCC(O)C3)n2)no1 (configuration not stated),114.5
14,CN(C)C(=O)CN1CCC2(CCCN(Cc3ccoc3)C2)C1=O (configuration not stated),-23.42
15,COc1cccc2c1OCC(CNC(=O)CSc1ccccn1)C2 (configuration not stated),-6.827
16,CC(C)NC(=O)NCc1ccccc1NS(=O)(=O)c1ccccc1,15.1
17,Cn1nc(COCC2CC2)c2c1CCN(C(=O)c1ccno1)C2,2.608
18,CCc1nc(CN2CCCN(C(=O)c3ccccc3)CC2)cs1,5.45
19,Cc1ccc(OCC(=O)N(C)Cc2cccc(F)c2)cn1,7.779
20,Cc1cc(C)n(CC2CN(CC3CCCC3)CCO2)n1 (configuration not stated),115
21,CCN1CCN(c2ncc(-c3cc(C)no3)c(-c3ccc(C)s3)n2)CC1,-7.299
22,CC(=O)N1CCC2(CCN(Cc3cccc(F)c3)CC2)CC1.O=C(O)C(F)(F)F,4.828
23,O=C(O)C(F)(F)F.O=C(c1cnccn1)N1CCCC2(CCN(Cc3ccsc3)C2)C1 (configuration not stated),100.1
24,COc1ccc(Cc2ncc3c(n2)CN(C(=O)C(C)(C)C)C3)cc1,-16.53
25,O=C(NC1CC1)N1CC[C@@H](O)[C@@H]1Cc1ccccc1,101.4

row,SMILES,Percent Effect [%]
1,CS(=O)(=O)Nc1ccc([C@H]2OCC(=O)N[C@@H]2CO)cc1,-3.066
2,CC(=O)N1Cc2ccccc2OC2(CCN(C(=O)C3CC3)CC2)C1,187.7
3,CCN(C)Cc1cnc(S(=O)(=O)CC)n1CCOC,2.274
4,CC(C)O[C@H]1CN(Cc2cnc3c(-c4ccccc4)cnn3c2)C[C@@H]1O,3.276
5,COC(=O)c1ccc(F)c(S(=O)(=O)Nc2ccc(C(N)=O)cc2)c1,8.532
6,O=C(c1cccnc1)N1Cc2ccccc2OCC1Cn1ccnc1 (configuration not stated),99.63
7,Cc1nn(C)c(N(C)C)c1CNCc1ccc(OCC(N)=O)cc1.Cl,3.035
8,Cc1cnccc1-c1cnn(CCNC(=O)c2cccnc2)c1C1CC1.Cl,156.9
9,CSCC(C)(O)CNC(=O)Nc1cc(C)cc(C)c1 (configuration not stated),-12.06
10,COCC(=O)N1CCC2(CCN(Cc3ccccn3)CC2)CC1,-21.07
11,COc1ccnc(N2CCN(C(=O)Cc3csc(C)n3)CC2)n1,124.6
12,Cn1cccc1CN1CCC2(CCCN(C(=O)c3cnccn3)C2)C1.O=C(O)C(F)(F)F (configuration not stated),-0.2095
13,CCN1CC(C(=O)N2CCc3cc(C(N)=O)n(C)c3C2)CCC1=O (configuration not stated),-10.45
14,CCN1CCC(NC(=O)NC2CCOc3ccc(Br)cc32)CC1 (configuration not stated),-7.217
15,COc1cccc(NC(=O)N(CCO)Cc2ccsc2)c1,1.126
16,O=C(O)C(F)(F)F.O=C(c1cnccn1)N1C[C@@H]2CCN(c3cnccn3)C[C@@H]2C1,21.49
17,CC(C)N1CCC2(C=C(C(=O)N(C)C)c3ccccc32)CC1.O=C(O)C(F)(F)F,-1.303
18,CCNS(=O)(=O)c1ccc(C)c(C(=O)N(C)Cc2ccco2)c1,-0.5279
19,CC(Oc1ccc(F)cc1F)C(=O)N1CCC2(CC1)CC(=O)N(C)C2 (configuration not stated),-15.1
20,CCc1nc(C)c([C@H]2CN(C)C[C@@H]2C(=O)NC(C)(C)c2ccccc2)[nH]1,-16
21,Cc1cc(N2CCC(C(=O)O)(n3ccc(C(C)(C)C)n3)CC2)nc(N)n1,-17.81
22,CC(C)(C)CCNc1nccc(-c2c[nH][nH]c2=O)n1,100.4
23,NCCO[C@H]1C[C@@H](O)C12CCN(C(=O)CCOc1ccccc1)CC2,-12.3
24,Cc1n[nH]c(C2CN(C(=O)c3csnn3)CCO2)n1 (configuration not stated),-23.45
25,O=C1CCCN1C1CCCN(CCOc2ccc(F)cc2)C1 (configuration not stated),-5.922

row,SMILES,Percent Effect [%]
1,COc1cc(CNC2CCCc3c2cnn3C)cc(OC)c1.Cl (configuration not stated),0.06204
2,CN(C)C(=O)CC1CCOc2ccccc21 (configuration not stated),-4.71
3,Cc1ncsc1CN1Cc2cn(C)nc2C(COCC2CC2)C1.O=C(O)C(F)(F)F.O=C(O)C(F)(F)F (configuration not stated),13.37
4,O=C(Cc1cccc(Cl)c1)N[C@@H]1CCNC[C@H]1O,4.451
5,Cn1ccc(NC(=O)NC2CCCN(c3ccccc3Cl)C2=O)n1 (configuration not stated),10.36
6,NC(=O)Cn1cc(NC(=O)N2CCCC2)cn1,-13.27
7,CN1CCCC1CCn1ccnc1-c1ccc2ccccc2n1 (configuration not stated),-11.7
8,O=c1[nH]c(C2CCOC2)nc2ccc(Cl)cc12 (configuration not stated),-0.06581
9,O=S(=O)(C1CC1)N1CCOC2(COCCN(c3ncccn3)C2)C1 (configuration not stated),-6.11
10,CC(NC(=O)NCCCn1cncn1)c1ccc2c(c1)OCCO2 (configuration not stated),5.809
11,CNS(=O)(=O)c1ccc(CN(C)Cc2nc3ccc(F)cc3[nH]2)cc1,112.9
12,CC(Nc1ccc(CC(=O)N(C)C)cc1)C(=O)N(C)CCC#N (configuration not stated),3.748
13,COc1ccnc(N2CCN(C(=O)CCc3nccs3)CC2)n1,-9.419
14,COCC(=O)NCCc1nc(N(C)C)ncc1-c1ccncc1,144
15,CC(=O)N1CCC(c2cccc(-c3cccc(C(=O)O)c3)n2)CC1,150.5
16,CCc1ccc(CN2CC[C@H]3[C@H]2CC(=O)N3Cc2cccc(C)n2)o1.O=C(O)C(F)(F)F.O=C(O)C(F)(F)F,105.5
17,CCn1nc(C)c(CCNC(=O)c2cccc(NCC(=O)O)c2)c1C,-5.115
18,CC(C)[C@H](NS(C)(=O)=O)C(=O)NCc1cc(-c2ccccc2)n[nH]1,101.1
19,Cc1ccc(F)c(S(=O)(=O)NCc2cccc(C(=O)N3CCCC3)c2)c1,126.7
20,COC(=O)c1c(Cl)c(C)nc2onc(C)c12,101.9
21,Cn1nc(COc2cncnc2)c2c1CCN(Cc1ccco1)C2.O=C(O)C(F)(F)F,2.599
22,COc1ncccc1C(=O)N1CCC(c2nnc(C3CC3)o2)CC1,16.61
